Screening results from PubChem.
A selection: hits, their analogues and other compounds. The true share with any hit is near 2.7%.
GLP1R cytotox – qHTS of GLP-1 Receptor Inverse Agonists: Cytotox Screen; Potency, µM (doses to about 38.3 µM), for inactives: at the highest dose activity change, negative = inhibition, actives largely listed as inhibitors; HEK293 cAMP-luciferase reporter cells, luminescence, 24 h; 410,000 tested, 0.13% active; AID 624418, 2012;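 further: loss of luciferase light is scored as toxicity; on the % scale 0 is the no-effect control and ±100 the full control effect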
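Quantitative HTS format, 1536 wells, 200 cells/uL seeded. Compounds: 23 nL, 24 h, 37 °C. Detection: luciferase reagent, luminescence at 12 min RT; decreased signal taken as cytotoxic.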
TrxR1 substrate – qHTS Assay for Substrates of Mammalian Selenoprotein Thioredoxin Reductase 1 (TrxR1): qHTS; Thioredoxin reductase 1, cytoplasmic (Rattus norvegicus), O89049; purified TrxR1 substrate turnover, NADPH consumption readout; Potency, µM (titrated, usually from 114 µM), for the others: at the highest dose activity change, negative = substrate turnover; 390,000 tested, 0.01% active; further: on the % scale 0 is the no-effect control and ±100 the full control effect; nearly all actives have a fitted effect of over 50% in size
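Rat TrxR1, dispensed at 90 nM, was prereduced with 400 uM NADPH (final) for 5 min at ~22 deg C, then incubated with compound 15 min before 400 uM selenite. A first-read NADPH fluorescence drop versus no-compound background flagged substrates.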
rTrxR1 inhibitor – qHTS Assay for Inhibitors of Mammalian Selenoprotein Thioredoxin Reductase 1 (TrxR1): qHTS. Potency, µM (highest dose often 114 µM), inactives show top-dose activity change, negative = inhibition, actives largely listed as inhibitors. recombinant rTrxR1, NADPH fluorescence consumption, selenite substrate. Thioredoxin reductase 1, cytoplasmic (Rattus norvegicus), O89049. 390,000 tested, 1% active. AID 588453, 2011; further: on the % scale 0 is the no-effect control and ±100 the full control effect; nearly all actives have a fitted effect of over 65% in size
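Rat TrxR1 (90 nM in the dispensed reagent) was pre-reduced with 400 uM NADPH for 5 min at room temperature, then incubated with compound for 15 min. After 400 uM selenite was added, NADPH fluorescence (Ex 340/Em 450 nm) was followed for 8 min.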
mIDH1 inhibitor – qHTS for Inhibitors of mutant isocitrate dehydrogenase 1 (IDH1): qHTS; 390,000 tested, 0.093% active; AID 602179, 2012; Potency, µM (top dose mostly 76.6 µM), inactives show at the highest dose activity change, negative = inhibition, actives largely listed as inhibitors; IDH1-R132H enzyme, NADPH consumption, diaphorase/resazurin fluorescence; further: on the % scale 0 is the no-effect control and ±100 the full control effect; nearly all actives have a fitted effect of over 65% in size
Target sequence (O75874 whole entry R132H, stated change not applied): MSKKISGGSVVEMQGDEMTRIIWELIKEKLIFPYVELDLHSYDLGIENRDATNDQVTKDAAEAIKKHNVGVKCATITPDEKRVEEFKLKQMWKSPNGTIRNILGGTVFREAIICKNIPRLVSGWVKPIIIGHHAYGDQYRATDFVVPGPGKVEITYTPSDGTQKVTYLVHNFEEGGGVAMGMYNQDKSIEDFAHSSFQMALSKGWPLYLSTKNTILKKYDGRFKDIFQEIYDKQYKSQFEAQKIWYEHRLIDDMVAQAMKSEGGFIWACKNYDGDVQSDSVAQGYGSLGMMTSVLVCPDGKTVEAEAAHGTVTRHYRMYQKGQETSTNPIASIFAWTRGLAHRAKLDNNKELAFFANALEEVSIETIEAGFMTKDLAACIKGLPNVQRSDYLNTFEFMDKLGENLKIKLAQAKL
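IDH1-R132H (0.5 ug/mL) preincubated 30 min with compound, then NADPH (0.016 mM) and alpha-KG (2 mM) added; 80 min at RT, pH 7.5. Remaining NADPH coupled via diaphorase/resazurin to fluorescence (540/590 nm); concentration-response curves normalized to no-enzyme control.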
GLP1R ag – qHTS of GLP-1 Receptor Agonists; Glucagon-like peptide 1 receptor (Homo sapiens), P43220; HEK293 GLP-1R CRE-luciferase, luminescence, 4-6 h; cells express a hypersensitive GLP-1R form; Potency, µM (titrated, usually from 45.6 µM), for inactives: at the highest dose activation, actives largely listed as activators; 380,000 tested, 0.007% active; further: % of control where 0% means no effect
GLP1R inv ag – qHTS of GLP-1 Receptor Inverse Agonists (Inhibition Mode); Glucagon-like peptide 1 receptor (Homo sapiens), P43220; HEK293 GLP-1R CRE-luciferase, luminescence, 24 h; GLP-1R form is constitutively active; Potency, µM (series often up to 38.3 µM), without a hit: top-dose activity change, negative = inhibition, most hits filed as inhibitors; 410,000 tested, 1.6% active; further: on the % scale 0 is the no-effect control and ±100 the full control effect; nearly all actives have a fitted effect of over 55% in size
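Using stably transfected HEK293 (constitutively active GLP-1R, cAMP-luciferase reporter), compounds were incubated 24 hr and luciferase measured by luminescence.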
* marks the source's active call; other numbers are inactive results; ? = inconclusive; . = not tested or not shown; [ ] = remark or other dose. The call rests on the fitted dose curve; in most records, active means well fitted curve in the direction sought with a large enough effect; inconclusive means small, poorly fitted or top-dose-only effect, or another doubt; inactive means no such curve, though single readings can be large; an effect the other way counts as inactive or inconclusive. Potency means the concentration at half of the fitted maximal effect.

SMILES	GLP1R cytotox	TrxR1 substrate	rTrxR1 inhibitor	mIDH1 inhibitor	GLP1R ag	GLP1R inv ag
FC(F)(F)c1ccc(C2[C@H]3CN(Cc4ccc(-c5ccccc5)cc4)[C@H](c4ccccc4)C34CC2(c2cccnc2)C4)cc1 (some centres not stated)	9%	-8%[57.1 µM]	-26%[57.1 µM]	6%	-5%	1%
Cc1ccc(Nc2nc(N)c3ccccc3n2)cc1C	3%	-1%	8%	14%	-1%	7.1µM*
COc1ccc(-c2nc(NC(=O)c3[nH]c(C)c(C(C)=O)c3C)sc2C)cc1	-2%	11%[57.1 µM]	24%[57.1 µM]	3%	7%	13µM*
CN(C)/[N+]([O-])=N/Oc1ccc([N+](=O)[O-])cn1	.	-1%	2%	.	.	.
Cc1ccc(N2CCN(C(=O)c3cn(C)c4ccc(S(=O)(=O)N(C)C5CCCCC5)cc4c3=O)CC2C)cc1 (configuration not stated)	-2%	10%	26%	3%	.	2%
Cc1sc2ncnc(SCC(=O)N3c4ccccc4Sc4ccc(Cl)cc43)c2c1C	0%	10%	12%	-4%	-4%	-5%
O=C(c1ccco1)N1CCN(CC(=O)N2CCCc3c2c(=O)oc2ccc(O)cc32)CC1	5%	-9%[57.1 µM]	16µM*	3%	-2%	1%
Oc1ccc(-c2nc3ccc4ccccc4c3c3c2CCC3)cc1O	?	0%	-2%	-22%	-11%	4µM*
Cc1cc(C)cc(Oc2coc3c(CN4CCN(C)CC4)c(O)ccc3c2=O)c1	-24%	23%	-5%	2%	.	3%
O=C(Cn1c(=O)c2cccn2c2ccc(F)cc21)NCc1cccc(Cl)c1	1%	-2%	18%	-8%	.	6%
Cc1cc(C)cc(N2C(=O)CC(Sc3nnnn3-c3ccccc3)C2=O)c1 (configuration not stated)	?	16%	11µM*	2%	-28%	?
CCOC(=O)c1ccc(NC(=O)c2cn(-c3ccccc3)nc2-c2ccc(OC)c(OC)c2)cc1	1%	8%	6%	13%	.	-20%
OCCN1CCN(c2ncnc3c2c(-c2ccccc2)cn3-c2ccc(Br)cc2)CC1	?	6%[57.1 µM]	10%[57.1 µM]	6%	14%	10µM*
CCCCN(c1ccccc1)S(=O)(=O)c1cccc(C(=O)Nc2c(C)n(C)n(-c3ccccc3)c2=O)c1	-7%	13%	23%	4%	-35%	11µM*
COC(=O)c1ccc(NC(=S)NC2CCc3ccccc32)cc1 (configuration not stated)	?	-1%[57.1 µM]	-1%[57.1 µM]	3%	10%	10µM*
CC(=O)Nc1csc2ccccc12	4%	1%	4%	12%	-2%	-12%
CCCCCC(O)(c1ccccc1)C(CN1CCOCC1)c1ccccc1 (configuration not stated)	-27%	-3%	21%	13%	0%	10µM*
COc1ccc(OC)c(/C=C/c2ccc3ccccc3n2)c1	.	93%	65%	.	.	.
COc1ccc(-c2nc3n(n2)C(=O)CC(c2ccco2)S3)cc1 (configuration not stated)	6%	3%	14µM*	2%	19%	5%
Cc1ccc(-c2noc(CN(C3CCCCC3)S(=O)(=O)c3ccc(Cl)cc3)n2)cc1	4%	3%	33%	-8%	.	4%
CCN=C1SC(C(=O)Nc2cccc(C)c2)CC(=O)N1CC (configuration not stated)	-1%	0%	8%	3%	0%	-12%
CN(/N=C/c1cc(Cl)cc(Cl)c1O)c1c(Cl)cccc1[N+](=O)[O-]	-2%	-4%	8%	2%	9%	8.9µM*
CCCNC(=O)Cn1c(SCc2ccccc2C)nc2ccncc21	.	-1%	3%	.	.	.
CN(C)c1ccc(Cc2cc3c(O)ccc(O)c3cc(Cc3ccc(N(C)C)cc3)c2=O)cc1	?	-13%	11µM*	20%	-3%	?
O=S(=O)(Nc1ccc(Cc2ccncc2)cc1)c1ccc(Cl)c(Cl)c1	10µM*	-9%	10%	0%	1%	-1%
SMILES	GLP1R cytotox	TrxR1 substrate	rTrxR1 inhibitor	mIDH1 inhibitor	GLP1R ag	GLP1R inv ag
NC(=S)NN=C1c2ccccc2-c2ccccc21	1.4µM*	-7%	-3%	4%	17%	?
O=C(CCl)N1c2ccccc2SCC1c1ccccc1 (configuration not stated)	?	7%	1.3µM*	0%	-4%	?
COc1ccc(C(CNC(=O)c2ccc(-c3ccccc3Cl)o2)N2CCOCC2)cc1 (configuration not stated)	9%	2%	4%	5%	?	?
Cc1ccc(OCc2nc(-c3ccccn3)n[nH]2)cc1	2.5µM*	-9%[57.1 µM]	0%[57.1 µM]	5%	-2%	?
O=S(=O)(C/C(=C/CO)S(=O)(=O)c1ccccc1)c1ccccc1	-28%	10%	2.2µM*	5%	-14%	-5%
COc1ccccc1C(=O)NC1CCCCCCC1	-7%	-6%	3%	8%	16%	7.1µM*
CC1=C/C(=N\N=C2\NC(=O)C(CC(=O)Nc3ccccc3F)S2)CC(C)(C)C1 (configuration not stated)	11µM*	-5%[57.1 µM]	-9%[57.1 µM]	11%	4%	?
CC(C)CCN(C(=O)c1csnn1)C(C(=O)NC1CCCCC1)c1ccc(F)cc1 (configuration not stated)	-4%	3%[57.1 µM]	18%[57.1 µM]	0%	38%	10µM*
CN(C)CC/C=C1\c2cc(F)ccc2CSc2ccccc21	?	-6%	-7%	1%	2%	?
NC(=O)c1cccc(-c2ccnc3c2CC(C(=O)NCc2ccccc2)O3)c1 (configuration not stated)	-27%	.	.	.	1%	5µM*
c1ccc(Cn2nnnc2C(c2ccccc2)N2CCN(c3nc4ccccc4s3)CC2)cc1 (configuration not stated)	-9%	9%[57.1 µM]	23%[57.1 µM]	3%	-4%	-11%
CN(C)S(=O)(=O)N1CCC(Oc2cccc(C(=O)NCCC3=CCCCC3)c2)CC1	-25%	4%	27%	10%	-14%	10µM*
CCN1C(=O)[C@H]2[C@@H](c3ccc(-c4cccc(Cl)c4)cc3)N[C@@](CC(C)C)(C(=O)OC)[C@H]2C1=O	-14%	4%[57.1 µM]	17%[57.1 µM]	-9%	11%	-14%
COc1ccccc1NC(=S)NN=C(C)c1ccccn1	?	-6%	11µM*	7%	0%	-72%
Cc1ccc2nc(SCc3nc(-c4ccc(Cl)cc4)no3)[nH]c2c1	2%	-10%	4%	33%	-4%	?
